Among the data in PubChem BioAssay (EPA / NIEHS) are outcome and AC50 values, retold here.

Active and inactive are the calls of the source. Rule for the calls: active = hit-call score of the fitted dose curve at least 0.9, where 1 is the maximum; inactive = score below 0.9.

The nature of this experiment: ATG_GATA_CIS: Attagene CIS-FACTORIAL HepG2 Assay for human GATA Binding Protein (AID 2282944). The note with it: HepG2 GATA cis-element reporter, Attagene multiplex mRNA; actives raise or lower the signal. The protocol: ATG_CIS is a cell-based, multiplexed-readout assay that uses HepG2, a human liver cell line, with measurements taken at 24 hours after chemical dosing in a 24-well plate.ATG_GATA_CIS is one of 52 assay component(s) measured or calculated from the ATG_CIS assay. It is designed to make measurements of mRNA induction, a form of inducible reporter, as detected with fluorescence intensity signals by Reverse transcription polymerase chain reaction (RT-PCR) and Capillary electrophoresis technology.Data from the assay component ATG_GATA_CIS was analyzed into 1 assay endpoint. This assay endpoint, ATG_GATA_CIS, was analyzed with bidirectional fitting relative to DMSO as the negative control and baseline of activity. Using a type of inducible reporter, measures of mRNA for gain or loss-of-signal activity can be used to understand the reporter gene at the transcription factor-level as they relate to the gene GATA1. Furthermore, this assay endpoint can be referred to as a primary readout, because this assay has produced multiple assay endpoints where this one serves a reporter gene function. To generalize the intended target to other relatable targets, this assay endpoint is annotated to the dna binding intended target family, where the subfamily is GATA proteins.
Human liver HepG2 cells are transiently transfected with multiple reporter transcription units (MRTUs) in 6-well plates using FuGene 6 reagent (Roche; 3 ml FuGene/1 mg DNA). The MRTU constructs are regulated by a cis-regulating element (promoter). […] A major difference between the CIS and TRANS system is that in CIS activities of endogenous TFs are measured, whereas the TRANS assay evaluates changes in activities of exogenous, chimeric NR-Gal4 proteins. […] At the end of 24 hour incubation, total RNA was isolated using TriZol reagent (Invitrogen). The isolated RNA is then reverse-transcribed using oligo(dT) primer and Mo-MLV reverse transcriptase (Invitrogen) with DNAse I (Ambion) treatment for 30 min. The one-tenth of the produced cDNA was amplified by PCR using Taq DNA polymerase (Invitrogen) and two reporter sequence-specific primers. The PCR products were fluorescently labeled by primer extension with 6-arboxyfluorescein (6-FAM) 5'-labeled reporter sequence-specific primer (2 min at 95 C, 20 s at 68 C and 10 min at 72 C) and these products were digested with 5U of HpaI (New England Biolabs) for 2h at 37 C. The fragments were purified using Qiaquick PCR columns (Qiagen), analyzed on an ABI 3130xL genetic analyzer (Applied Biosystems) with peak positions identified by using a set of X-rhodamine (ROX)-labeled MapMarker1000 molecular weight standards (BioVentures). The raw capillary electrophoresis data was processed using Attagraph software (Attagene).
`CCCNC(=O)NS(=O)(=O)c1ccc(Cl)cc1`: the result was inactive.

Regarding `CCCCCCCCCCC=CC#N`, the compound was called inactive.

On to `CCOC(=O)[C@H](C)O`, for which the outcome was inactive. On to `C=C(C)C(=O)OCC(C)C`, for which the call was inactive. Regarding `COC(=O)/C=C\C(=O)O`, the compound was called inactive. Same read-out and setting: with `CN1C(=O)N(C)C(O)C1O` (stereo not given) the entry was “inactive”; with `CCCCCCOc1cc(C)c(O)c(C)c1C`, “inactive”. The same measure, in the same setting: then `Cc1cccc(N)n1`, with “inactive”; and `c1cc(N(CC2CO2)CC2CO2)ccc1OCC1CO1` (stereo not given), with “inactive”. `CCCCCCC(O)CO` (stereo not given): the outcome was inactive. The same measure, in the same setting: then `c1ccc(-c2ccccn2)nc1`, with “inactive”; and `C=C(C)CCO`, with “inactive”. With `CCCCNc1ccc(NCCCC)c2c1C(=O)c1ccccc1C2=O`, the compound was classed as inactive. For `O=C1c2cccc(O)c2C(=O)c2c(O)cc(CO)cc21`, the result was inactive. Turning to `N#CCc1ccc(Cl)cc1Cl`, the call was inactive. For the compound `CC(C)c1ccc(C=O)cc1`, the result was inactive. As for `O=C1CCCC1`, the call was inactive. Turning to `CC(C)C1=CC2=CC[C@@H]3[C@](C)(CCC[C@@]3(C)C(=O)O)[C@H]2CC1`, the AC50 was 54.1 µM (active). Regarding `COC=O`, the outcome was inactive. Take `CC(=O)Oc1ccc(C(C)=O)cc1`: the result was inactive. On the same count and under the same terms, then `CCOC(=O)c1ccccc1C(=C1C=C(Br)C(=O)C(Br)=C1)c1cc(Br)c(O)c(Br)c1`, with “inactive”. Take `C=C(C)C(=O)OCCOc1ccccc1`: the call was inactive. Take `CC(C)=CCCC(C)C=O` (stereo not given): the outcome was inactive. `Cc1cc(O)c(Cl)c(C)c1Cl`: the result was inactive.

Regarding `CCCCCCCC/C=C\CCCCCCCC(=O)O`, the compound was called inactive. Still for that read-out and setting: with `CCOC(=O)CC` the entry was “inactive”.

Take `CCOc1ccc(N)c([N+](=O)[O-])c1`: the call was inactive. On to `CC=CC(F)(F)C(F)(F)C(F)(F)F`, for which the compound was classed as inactive. As for `CC(C)c1ccc2cc(C(C)C)ccc2c1`, the call was inactive.

As for `c1ccc2c(c1)ccc1ncccc12`, the call was inactive.

Regarding `CCCCC(CC)COC(=O)c1ccccc1` (stereo not given), the result was inactive.

As to `Cc1cc(C)c(C)cc1C`, the compound was called inactive. In the case of `ON(Cc1ccccc1)Cc1ccccc1`, the call was inactive. As to `O=Cc1ccc(CO)o1`, the call was inactive. `COc1ccc([C@@H]2CC(=O)c3c(O)cc(O[C@@H]4O[C@H](CO[C@@H]5O[C@@H](C)[C@H](O)[C@@H](O)[C@H]5O)[C@@H](O)[C@H](O)[C@H]4O)cc3O2)cc1OC`: the result was inactive. Same read-out and setting: with `CO[Si](CCC1CCC2OC2C1)(OC)OC` (stereo not given) the entry was “inactive”; with `CC(C)(Oc1ccc(C2CC2(Cl)Cl)cc1)C(=O)O` (stereo not given), “inactive”. As to `O=C(O)Cc1c(Cl)ccc(Cl)c1Cl`, the result was inactive. Consider `O=C1CCCCCCCCCCCCCCCO1`, for which the compound was called inactive. Same read-out and setting: with `CCCOCCOCCOCCO` the entry was “inactive”.

What is called AC50 is the midpoint of the concentration-response curve, whichever way the signal moves.
